What was measured:
Experiment in all cases: PBM binding z-score (relative to random genomic background probes); higher = stronger binding; sequences stand for … in GC…GCGATTGACAGCGTAGAATGAAGG
[1] = test system: RARb homodimer (NR concentration 270 nM)
Outline: (§1)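 Binding z-scores were set against random background probes. The data came from custom Agilent 4×180K protein-binding microarrays carrying double-stranded probes with 34-nt variable regions, incubated 1 h with ligand-free nuclear receptor dimers. Partner-specific antibodies detected binding, and scanned fluorescence was regression-normalized.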

[2] = test system: RARg:RXRa (NR concentration 270 nM, RXRa partner concentration 90 nM)
Outline: as §1

[3] = test system: RARg homodimer (NR concentration 270 nM)
Outline: as §1

[4] = test system: RXRa DBDmut IVT, anti-RXR (DBD mutation: RXRa K156A/R161A, NR concentration 90 nM)
Outline: as §1

[5] = test system: RXRa homodimer (NR concentration 180 nM)
Outline: as §1

[6] = test system: THRa:RXRa (NR concentration 90 nM, RXRa partner concentration 90 nM)
Outline: as §1

[7] = test system: THRa homodimer (NR concentration 90 nM)
Outline: as §1

[8] = test system: VDR homodimer (NR concentration 270 nM)
Outline: as §1

Row | Sequence | PBM binding z-score [1] | PBM binding z-score [2] | PBM binding z-score [3] | PBM binding z-score [4] | PBM binding z-score [5] | PBM binding z-score [6] | PBM binding z-score [7] | PBM binding z-score [8]
1 | CCAGACAGGTGAAAGGTAACACAGTCTGGTACGC | 1.1 | 1.72 | 1.07 | -0.201 | 2.27 | 1.02 | -0.219 | -0.147
2 | GCTATTAGTTGAAAGGGCAAACGAATGATTCTCG | 1.86 | 1.24 | 1.06 | 0.931 | 1.38 | 0.777 | -0.332 | 0.589
3 | GCATATAGGTAACACAAGGTGAAAGTCCGATTGT | 1.15 | 0.82 | 0.784 | 0.286 | 0.938 | 4.19 | 0.843 | 0.00161
4 | CCGACTGGGGCAGGAAGGTTACCATACCATCCGG | 1.15 | 0.592 | 0.687 | -1.31 | 0.585 | 0.142 | -0.486 | -0.24
5 | CCTAGCAGCCCAGGGTCACTCAAGCATTTCGCTT | 2.69 | 2.9 | 2.45 | 0.289 | 3.38 | 2.77 | 1.13 | 1.33
6 | CCTACTGGGCCATTCAGCGGTCATTGATCATATG | 1.85 | 1.97 | 1.02 | -0.0941 | -0.0428 | 0.283 | 0.0718 | 0.166
7 | TCGAGTAGGTTAGTCGGGACATTCAGCCAACATA | 0.0324 | -0.106 | 0.0152 | 0.327 | 0.107 | 1.39 | 0.328 | 0.0666
8 | CGTCAAAGTTTAACTAAGGTAACGTAAAGCACGC | 1.7 | 1.51 | 1.92 | 1.68 | 0.784 | 4.66 | 1.99 | 0.79
9 | TAGCCTAGGTCAGACCGGGCCAGTATACGCTATA | 2.24 | 2.62 | 3.34 | -0.68 | 1.38 | 3.99 | -0.0936 | -0.324
10 | GCATATAGGTAGTACAAGGTGAAAGTCCGATTGT | 0.817 | 0.404 | 0.395 | 0.422 | 0.53 | 3.23 | 1.02 | 0.0912
11 | GCTAGTTGGTCAGTAAACGGTCACACACCGGTCG | 2.63 | 1.5 | 1.33 | -0.0327 | 0.347 | 0.155 | -0.176 | -0.361
12 | ATATGTAAGTTAGCTGGGGTCATTCAGACTAGGC | 3.29 | 3.58 | 2.19 | 1.95 | 5.13 | 4.31 | 3.21 | 4.9
13 | GGAACGTGGGCAAGTTGATAGCAGAGTTTGATGG | -0.282 | -0.487 | -0.279 | 0.175 | -0.184 | -0.685 | -0.691 | 0.343
14 | CAAACTAGGTCACAGAAGTCAAAGTCCGTGCGTA | 3.41 | 4.45 | 5.16 | 2.03 | 3.63 | 3.3 | 1.26 | 1.16
15 | CCTACTGGGCAAAGGTCATTGATCAGTCAAAGCA | 4.39 | 6.27 | 4.92 | 1.48 | 6.88 | 3.05 | 0.287 | 2.31
16 | TCTTGTAGATCAAAGGTTCAGAAAGCCGAAGCCT | 0.917 | 0.795 | 0.335 | 1.32 | 1.29 | 0.166 | -0.308 | 1.5
17 | GCAGTCAGGTGAAACGCAGGTAACTCAGGGTGGC | 0.205 | 0.634 | 0.376 | -0.235 | 0.237 | 1.8 | 0.308 | -0.682
18 | ACTAGCAGGACAAGTTTGGGTCACTCAAACAAAG | 2.28 | 1.51 | 1.55 | 0.164 | 0.931 | 2.62 | 1.42 | 0.216
19 | ACTAGCAGGCCAAGTTTGGGTCACTCCAACAAAG | 2.33 | 2.23 | 1.55 | 0.0144 | 0.704 | 2.47 | 1.05 | 0.157

Row | Sequence | PBM binding z-score [1] | PBM binding z-score [2] | PBM binding z-score [3] | PBM binding z-score [4] | PBM binding z-score [5] | PBM binding z-score [6] | PBM binding z-score [7] | PBM binding z-score [8]
20 | CGAACTAGGTCATCCTGGACAGTGAATACATTGA | 2.86 | 3.82 | 4.56 | 2.37 | 2.67 | 2.89 | 1.35 | 1.5
21 | CGAATTAGGTCATCCAGGACAGTGAATACATTGA | 3.34 | 4.29 | 5.18 | 2.45 | 3.1 | 4.01 | 2.77 | 2.04
22 | CCTGACGGGTCAAGGTTATAGCACGGGTGGTACG | 3.21 | 4.37 | 4.65 | 0.202 | 4.64 | 2.63 | 0.682 | 1.34
23 | CGAACGAGGGCATGAGTTGGTAGCAAATGCCGAT | 0.553 | 0.807 | 1.29 | 1.87 | 0.675 | 1.03 | -0.283 | 0.904
24 | CCTACTTGGTCAAGGTCACACACGCTATAGGTAC | 4.57 | 4.56 | 4.86 | 2.17 | 4.71 | 4.06 | 4.41 | 3.28
25 | AGAATGAGGTTATACGTCGATCAGGGAAGAAAGT | 0.644 | 1.73 | 0.993 | 1.69 | 2.07 | 2.01 | 0.495 | 0.866
26 | TCGATTAGGTTAGTCGGGGCATTCAGCCAACATA | 0.609 | 0.149 | 0.141 | 1.32 | 0.147 | 1.4 | 0.446 | 0.465
27 | ACTATTAGTTGAGACGAGGGCAACCGTTAGGTTG | 1.22 | 0.448 | 0.848 | 0.599 | 0.373 | 2.62 | 0.14 | 0.969
28 | CCTACTAGGTCAATGGTCAGCTAAAGCAGCTCGC | 3.28 | 3.39 | 4.16 | 1.71 | 2.26 | 2.47 | 0.868 | 0.437
29 | TCTGCTAGTTCAGTTGGTCAGCTAACGAGCTGCC | 0.296 | -0.136 | 0.0684 | 0.659 | -0.391 | -0.312 | -0.718 | -0.523
30 | AGAACGAGGGCAATGAGTTGATAGCGCGGGTGGC | 0.949 | 0.964 | 1.44 | 2.34 | 0.602 | 0.756 | -0.205 | 3.3
31 | CCTTACGGGTCACTCCAGGTAATAGCATCGGAGT | 2.75 | 4.2 | 4.02 | 1.48 | 4.32 | 4.97 | 0.347 | 1.19
32 | AATACAGTGTCACTAGGCCAGAGTAGGTACGAAT | 0.565 | 0.553 | 0.864 | 0.0246 | 0.185 | 0.145 | -0.314 | 0.0225
33 | ACTATTAGTTGACTGAGGGCAACCGATACGACGC | 1.72 | 0.837 | 1.38 | 1 | 0.572 | 1.91 | 1.06 | 1.71
34 | ACAGACAGATGAGTGAAGGTAACTCAGCTGGACG | -0.259 | 0.311 | 0.543 | -0.223 | 0.367 | 0.16 | -0.331 | -0.0316
35 | CCTAGCAGGCCAGGGTCACTCAGGCATTTCGCTT | 2.73 | 2.77 | 2.03 | 0.226 | 3.07 | 2.58 | 0.878 | 1.07
36 | CCTTACGGGTCACTGACGGGTTATAGCATTTGGA | 3.38 | 5.58 | 4.49 | 1.51 | 5.1 | 2.74 | 0.301 | 0.822
37 | CCTTACTGGTCACGAGGTTATAGCACGACGAGCG | 1.98 | 2.5 | 1.86 | 0.396 | 2.28 | 1.91 | 1.11 | 1.13
38 | CCTTACGGGTCAACGTTATAGCACGGGTGGTACG | 3.19 | 4.85 | 4.64 | 0.494 | 5.03 | 2.36 | -0.182 | 0.692

Row | Sequence | PBM binding z-score [1] | PBM binding z-score [2] | PBM binding z-score [3] | PBM binding z-score [4] | PBM binding z-score [5] | PBM binding z-score [6] | PBM binding z-score [7] | PBM binding z-score [8]
39 | CGAACGAGGGAATGAGTTGATAGCAAATGCCGAT | -0.933 | -0.383 | 0.11 | -0.064 | -0.465 | -0.489 | -0.692 | 0.188
40 | ACTTACGCGTCAACGAGGTTATAGCACGCGTATA | 0.406 | 0.413 | 0.22 | 0.579 | 1.09 | 1.52 | 0.379 | 0.536
41 | GCGACTGGGGCATTAGCAGGTTACCATAACTTAA | 0.877 | 0.345 | 0.226 | 0.29 | 0.0797 | 0.892 | 0.101 | -0.236
42 | GCTTGTATATCAAGGTTAAGAAAGACTAAGCTAA | 0.176 | 0.526 | 0.28 | 0.464 | 0.746 | 1.24 | -0.21 | -0.0299
43 | GCTTACGGGTCAAATGTTATAGCATGAATAGAAT | 2.6 | 4.88 | 4.02 | 2.4 | 5.86 | 2.54 | -0.146 | 1.1
44 | CCTCGGCGGACAGAAGGTCAGAGCTGTCCGCTTT | 2.77 | 2.53 | 1.99 | -0.44 | 1.64 | 1.05 | -0.714 | -0.703
45 | GCATATAGGTAATACAAGTTGAAAGTCCGATTGT | 0.185 | 0.232 | 0.481 | 0.331 | 0.404 | 1.76 | -0.418 | 0.193
46 | CCGACTGGGCCAAGGTCATTGATCAGTCAAAGCA | 3.28 | 3.72 | 3.11 | 1.4 | 3.09 | 3.46 | 2.09 | 3.33
47 | ACTTACGGGTCAACGAGATTATAGCACGCGTATA | 2.96 | 5.12 | 4.89 | 2.05 | 5.72 | 2.67 | 0.499 | 1.35
48 | CCGAGTAGGTTACGGGGCATTCAGGCAACGGTGA | 1.11 | 1.02 | 1.07 | -0.416 | 1.16 | 0.851 | -0.136 | 0.121
49 | ACTTACGGGTCAACGAGTTTATAGCACGCGTATA | 3.4 | 5.13 | 5.14 | 3.3 | 5.62 | 3 | 0.511 | 6.13
50 | GCTAGCAGGCCATTTGGGTCATTCAATGACGGGC | 1.64 | 0.979 | 1.01 | 0.394 | 0.908 | 1.82 | 0.24 | 1.21
51 | CGAACTAGGTCATCCAGGAAAGTGAATACATTGA | 2.85 | 4.03 | 4.93 | 2.23 | 3.11 | 2.77 | 0.863 | 1.12
52 | CGAACTAGGTCAGACCAGGACAGTGAAGGATGAT | 2.36 | 2.82 | 3.53 | 0.518 | 1.51 | 4.75 | 0.741 | -0.102
53 | ACTGGGAGGACAAAGGTCAGAGCTACGCCAGTGA | 4.78 | 6.22 | 5.14 | 1.06 | 5.47 | 3.85 | 1.25 | 1.41
54 | TCTCGGAGGACACGAAGGTTAGAGCTTTCCAGAG | 1.26 | 0.969 | 1.89 | 0.169 | 0.126 | 1.59 | 0.277 | -0.226
55 | CGTCCAAGGACATAGGAGGTCAGTGAAGACAGAT | 3.17 | 2.46 | 3.05 | 0.749 | 1.64 | 3.54 | 1.83 | 1.48
56 | AGAATGAGGTTATACGTAGAACAGGGAAGAAAGT | 0.739 | 1.6 | 1.14 | 1.5 | 2.13 | 2.04 | 0.323 | 1.03
57 | ATACCAAGGTGATCGTGATGTCGTTGATACTAAC | 0.279 | 0.25 | 0.334 | 0.0865 | 0.28 | 0.81 | 0.541 | 0.117

Reference: the supplement of paper PMC6555819
